# More than one record can exist for a structure, and the calls need not agree. The source made the active and inactive calls. Rule for the calls: active = hit-call score of the fitted dose curve at least 0.9, where 1 is the maximum; inactive = score below 0.9.
# Assay: ATG_AP_2_CIS: Attagene CIS-FACTORIAL HepG2 Assay for human Activator Protein 2 (AP-2) (AID 2282932)
# Conditions: HepG2 AP-2 cis-reporter, Attagene transcription factor profiling; actives raise or lower the signal
# Summary of the method: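 HepG2 cells were transiently transfected with multiple cis-promoter reporter transcription units and dosed for 24 h. Reporter mRNA was measured by RT-PCR with capillary electrophoresis fluorescence; bidirectional fits relative to DMSO baseline.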
Structure (SMILES),outcome,AC50
CC(C)CCCCCCOC(=O)CCCCC(=O)OCCCCCCC(C)C,inactive,
NC(=O)N1C(=O)C(C(=O)c2cc(Cl)cs2)c2cc(F)c(Cl)cc21 (stereo not drawn),inactive,
CC#C[C@]1(O)CC[C@H]2[C@@H]3CCC4=CC(=O)CCC4=C3[C@@H](c3ccc(N(C)C)cc3)C[C@@]21C,inactive,25.7 µM (active)
CCCCCCC(=O)O,inactive,
O=C1OC2(c3ccccc31)c1cc(Br)c(O)c(Br)c1Oc1c2cc(Br)c(O)c1Br,inactive,
CC[C@H](c1ccc(O)cc1)[C@@H](CC)c1ccc(O)cc1,inactive,
CCCOc1sc(C(=O)N2CCC(c3cc(CN)ccc3F)CC2)c(C)c1Br,inactive,
CC(O)CO (stereo not drawn),inactive,
O=C(O)c1ccccc1C(c1ccc(O)cc1)c1ccc(O)cc1,inactive,
NCC(F)(F)C(F)(F)C(F)(F)C(F)(F)C(F)(F)C(F)(F)C(F)(F)F,inactive,
Oc1cccc(O)c1,inactive,
CC(C)(C)c1cc(C(C)(C)C)c(O)c(C(C)(C)C)c1,inactive,
CCCCC(CC)COC(=O)CCCCC(=O)OCc1ccccc1 (stereo not drawn),inactive,
CN1CCC[C@H]1c1cccnc1,inactive,
OC1CCC(C2CCCCC2)CC1 (stereo not drawn),inactive,56.9 µM (active)
CCCCCCCCCCCCc1ccccc1S(=O)(=O)O,inactive,
COCC(C)O (stereo not drawn),inactive,
CC(C)(C)c1cccc(C(C)(C)C)c1O,inactive,

Structure (SMILES),outcome,AC50
Cc1cc(C)c(O)c(C)c1,inactive,
CC(C)(C)c1ccc(O)c(C(C)(C)C)c1,inactive,
Oc1cc2ccccc2c2ccccc12,inactive,
N#C[C@@H]1CC(F)(F)CN1C(=O)CNC1CC2CCC(C1)N2c1ncccn1 (stereo partly drawn),inactive,
O=C(OCCOCCOC(=O)c1ccccc1)c1ccccc1,inactive,
CC(O)C(=O)O (stereo not drawn),inactive,
COc1ccc([N+](=O)[O-])cc1N,inactive,
Cc1ccc(S(=O)(=O)O)c(C)c1,inactive,
NC(=O)N(O)[C@@H]1C=C[C@H](Oc2cccc(Oc3ccc(F)cc3)c2)C1,inactive,
CCC(C)(C)C1CCC(O)CC1 (stereo not drawn),inactive,
FC(F)(I)C(F)(F)C(F)(F)C(F)(F)C(F)(F)C(F)(F)I,inactive,
c1ccc2c(c1)ccc1ccccc12,inactive,
CCOC(=O)CC(O)(CC(=O)OCC)C(=O)OCC,inactive,
CCCCCCCCCCCCCC[N+](C)(C)C,inactive,
Nc1cccc2c(N)cccc12,inactive,
C[C@@H]1C[C@H]2[C@@H]3CCC4=CC(=O)C=C[C@]4(C)[C@@]3(F)[C@@H](O)C[C@]2(C)[C@@]1(O)C(=O)COP(=O)(O)O,inactive,
CCCCCCCCOC(=O)CCCCCCCCC(=O)OCCCCCCCC,inactive,
CC(C)(C)CC(C)(C)c1ccc(O)c(-n2nc3ccccc3n2)c1,inactive,

# From PubChem BioAssay (EPA / NIEHS)
